Compounds with a hit are over-represented: about 8.2% of the library has one in this group of screens.
ELG1 DNA repair – ELG1-dependent DNA repair inhibition; HEK293T ELG1-luciferase reporter, luminescence, 16 h; DNA damage induced by 5-fluorouridine; 330,000 tested, 2.3% active; Potency, µM (top dose mostly 46.1 µM), most hits filed as inhibitors; note: nearly all actives have a fitted effect of over 55% in size
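Reporter activity after DNA damage by 5-fluorouridine is monitored. Compound-treated cells incubate 16 hr at 37 °C, then ONE-Glo is added for 30 min before luminescence reading.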
SW480 rerep – induces DNA re-replication in SW480 colon adenocarcinoma cells. 340,000 tested, 1.8% active. Potency, µM (top dose mostly 46.1 µM), actives largely listed as activators. SW480 DNA re-replication, Hoechst DNA content imaging, 48 h; note: nearly all actives have a fitted effect of over 55% in size
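SW480 cells exposed to compounds for 48 hr at 37 C, 5% CO2, then Hoechst-stained 40 min. Nuclear DNA content imaged by fluorescence scanning (405 nm excitation, 500-530 nm emission); re-replication scored as increased high-intensity nuclei.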
KB-V1 MDR tox – KB-V1 MDR subline cytotoxicity | 400,000 tested, 3.4% active | Potency, µM (titrated, usually from 46.1 µM), actives largely listed as cytotoxic | KB-V1 MDR cells viability, CellTiter-Glo, 72 h; note: nearly all actives have a fitted effect of over 60% in size
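Luminescent ATP read-out (CellTiter-Glo, 10 min) measures survival of drug-selected KB-V1 MDR cells after 72 h, 37 degrees C compound exposure. Medium: phenol-red-free DMEM, 10% FBS. Values from fitted concentration-response curves.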
KB-3-1 tox – kills parental KB-3-1 adenocarcinoma cells. Potency, µM (top dose mostly 46.1 µM), hits mostly cytotoxic. 400,000 tested, 1.4% active. KB-3-1 viability, CellTiter-Glo ATP luminescence, 72 h; note: nearly all actives have a fitted effect of over 60% in size
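KB-3-1 parental drug-naive adenocarcinoma cells in DMEM/10% FBS, incubated 72 h at 37 C with pin-transferred compounds across a concentration series. Viability by CellTiter-Glo luminescence; concentration-response curves fitted after normalization.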
MCF10A rerep – DNA re-replication induction in MCF 10a cells | MCF 10A DNA re-replication, Hoechst nuclear intensity, 48 h | Potency, µM (titrated, usually from 46.1 µM), hits mostly activators | 350,000 tested, 2.9% active | AID 624296; note: nearly all actives have a fitted effect of over 50% in size
Each line names hits and unclear results; the compound was inactive in the other large screens; ! = not active in a repeat. Calls come from the whole dose curve; as a rule, active = well fitted curve in the direction sought with a large enough effect; inconclusive = small, poorly fitted or top-dose-only effect, or another doubt; inactive = no such curve, though single readings can be large; an effect the other way counts as inactive or inconclusive.

COC(=O)Nc1sc2c(c1C(=O)NCc1ccco1)CCC2	none
CC(=O)c1ccc(S(=O)(=O)N2CCN(c3nc(-c4cccnc4)nc4ccccc34)CC2)cc1	ELG1 DNA repair inconclusive
CC(C)(C)OC(=O)N1CCCC(C(=O)Nc2cccc(C(=O)NCc3ccccc3)c2)C1 (centres undefined)	MCF10A rerep inconclusive (no result: ELG1 DNA repair)
O=C(O)c1ccccc1C(=O)NNc1cccc(Cl)n1	ELG1 DNA repair inconclusive
O=S(=O)(Nc1nc2ccccc2nc1-[n+]1cccc(N=C([O-])c2ccccc2Cl)c1)c1ccccc1	none (no result: SW480 rerep, KB-V1 MDR tox, KB-3-1 tox, MCF10A rerep)
CSCCC(NS(=O)(=O)c1ccc2c(c1)OCCO2)C(=O)N(C)Cc1ccccc1F (centres undefined)	ELG1 DNA repair 16.4µM
O=C(/C=C/c1ccnc2ccccc12)c1cccs1	ELG1 DNA repair inconclusive, SW480 rerep inconclusive, KB-V1 MDR tox inconclusive, MCF10A rerep 9.2µM
O=C(COc1ccc2ccccc2c1)Nc1cccc(C(=O)Nc2ccccc2C(=O)O)c1	ELG1 DNA repair inconclusive (no result: SW480 rerep)
CN(C)c1ccc(/C=C/C(=O)Nc2cccc([S+](=O)([O-])Nc3ccccc3F)c2)cc1	none (no result: ELG1 DNA repair, SW480 rerep, MCF10A rerep)
NC(=S)N1OC[C@@H]2COc3ccc4ccccc4c3[C@@H]21	ELG1 DNA repair 11.6µM, SW480 rerep inconclusive, KB-V1 MDR tox inconclusive, KB-3-1 tox inconclusive, MCF10A rerep inconclusive
Cc1ccccc1NS(=O)(=O)c1ccc(N2CCCC2=O)cc1	ELG1 DNA repair inconclusive, SW480 rerep 3.7µM, KB-V1 MDR tox 2.6µM, KB-3-1 tox 5.2µM, MCF10A rerep 12µM
NC(=O)C1CCN(c2ncc(-c3cccc(N4CCCCC4)c3)s2)CC1	none (no result: ELG1 DNA repair, SW480 rerep, MCF10A rerep)
CCCCCc1c(-c2ccccc2OC)ncn1CCc1ccccc1OC	KB-V1 MDR tox 12µM, KB-3-1 tox 23µM (no result: ELG1 DNA repair, SW480 rerep, MCF10A rerep)
CC1=C(C#N)C(c2ccccc2)C2=C(N1)c1ccccc1C2=O (centres undefined)	SW480 rerep 8.2µM, KB-V1 MDR tox 3.3µM, KB-3-1 tox 2.1µM, MCF10A rerep 1.5µM
COc1ccc(S(=O)(=O)c2c(Nc3c(C)cccc3C)sc(C(=O)c3ccc4c(c3)OCO4)c2N)cc1	KB-V1 MDR tox inconclusive, KB-3-1 tox 3.66µM (no result: ELG1 DNA repair, SW480 rerep, MCF10A rerep)
COc1ccc(NC(=O)c2cccc(S(=O)(=O)N3CCc4ccccc43)c2)cn1	ELG1 DNA repair 8.2µM, KB-V1 MDR tox 13µM
Cc1ccn2c(=O)cc(COc3ccc(NC(=O)COc4ccc(Cl)cc4)cc3)nc2c1	none (no result: ELG1 DNA repair, SW480 rerep, MCF10A rerep)
Cc1ccc(S(=O)(=O)N2CCCCC2)cc1NC(=O)CSc1nnc(N)s1	MCF10A rerep 0.58µM
O=C1/C(=C/c2ccc(C(=O)O)cc2)CCC/C1=C\c1ccc(C(=O)O)cc1	none
Cc1ccc(-n2c(SCC(=O)NCc3ccco3)nnc2-c2cccnc2)c(C)c1	KB-V1 MDR tox 21µM
CCC1NC(=S)N(C2CCCCC2)C1=O (centres undefined)	none
CC(C)Cn1nc(NC(=O)c2cccs2)c2cc3ccccc3nc21	ELG1 DNA repair 20.6µM, SW480 rerep 16.4µM, MCF10A rerep inconclusive
COc1ccc(-c2ccnc3nc(N4CCN(c5ccccc5)CC4)nn23)cc1	KB-V1 MDR tox 21µM, KB-3-1 tox inconclusive, MCF10A rerep inconclusive
CC1(C)CC(NC(=O)CCc2nnc(CCCCc3ccccc3)o2)CCO1 (centres undefined)	none
Cc1cccc(N2CCN(C(=O)CN3C(=O)COc4ccc(S(=O)(=O)N5CCC(C)CC5)cc43)CC2C)c1 (centres undefined)	none (no result: ELG1 DNA repair, SW480 rerep, MCF10A rerep)
CCOc1ccc(N2C(N)=NC(N)=NC2(C)C)cc1	KB-3-1 tox inconclusive, MCF10A rerep 7.31µM
Cc1ccc(-n2c(C)cc3c2CC(C)(C)CC3=O)cc1C	MCF10A rerep inconclusive
Cc1csc(=O)n1CC(=O)Nc1ccc(Cl)cc1F	none
Nc1cc(=O)[nH]c(SCc2csc(-c3ccccc3)n2)n1	ELG1 DNA repair inconclusive, KB-V1 MDR tox 16µM, KB-3-1 tox inconclusive, MCF10A rerep inconclusive
OC[C@H](S)CS	KB-3-1 tox inconclusive, MCF10A rerep 9.4µM (no result: ELG1 DNA repair)
CC1(C(=O)O)CCC2(C)CCC3(C)C(=CC(=O)C4C5(C)CCC(O)C(C)(C)C5CCC43C)C2C1 (centres undefined)	MCF10A rerep 27µM (no result: ELG1 DNA repair, KB-V1 MDR tox, KB-3-1 tox)
O=C(Nc1ccc(Cl)cc1)c1ccc(OCC2CCCO2)cc1 (centres undefined)	ELG1 DNA repair inconclusive, KB-V1 MDR tox 13µM, KB-3-1 tox inconclusive
COc1cc2c(NC3CCN(C)CC3)nc(N3CCCN(C)CC3)nc2cc1OCC1CCNCC1	KB-V1 MDR tox inconclusive (no result: ELG1 DNA repair, SW480 rerep, MCF10A rerep)
Cc1cnc(NC(=O)c2ccc3c(c2)OCCO3)s1	ELG1 DNA repair inconclusive, SW480 rerep 4.1µM, KB-V1 MDR tox inconclusive, KB-3-1 tox 5.8µM, MCF10A rerep 2.9µM
CCOc1ccc(-c2noc(CCCC(=O)NC3CCCCC3)n2)cc1OC	KB-V1 MDR tox inconclusive
COc1cc(S(=O)(=O)NCCOC23CC4CC(CC(C4)C2)C3)c(OC)cc1Cl	ELG1 DNA repair 16.4µM, KB-V1 MDR tox 5.8µM, KB-3-1 tox inconclusive, MCF10A rerep inconclusive
CCOC(=O)c1ccccc1NC(=O)c1sc2ccccc2c1Cl	none (no result: ELG1 DNA repair, SW480 rerep, MCF10A rerep)
Cc1ccc(S(=O)(=O)Cc2ccc(C(=O)N3CCN(c4cccc(Cl)c4)CC3)o2)cc1	KB-V1 MDR tox 5.8µM, KB-3-1 tox inconclusive (no result: ELG1 DNA repair, SW480 rerep, MCF10A rerep)
CN(C)c1ccc(N=Nc2ccccc2C(=O)OCC(=O)N(C)c2ccccc2)cc1	ELG1 DNA repair 13µM
COc1ccc(C)cc1S(=O)(=O)n1cnc2ccccc21	SW480 rerep inconclusive, KB-V1 MDR tox inconclusive, KB-3-1 tox 5.2µM, MCF10A rerep inconclusive
CC(=O)NC(C)(c1ccccc1)c1nc(-c2cccc(F)c2)cs1 (centres undefined)	none (no result: ELG1 DNA repair, SW480 rerep, MCF10A rerep)
Cc1cccc(S(=O)(=O)NC(=O)C2(C)CCN2C(=O)Cc2cc(F)ccc2F)c1 (centres undefined)	none (no result: ELG1 DNA repair, SW480 rerep, MCF10A rerep)
CCOC(=O)C1(CCc2ccccc2)CCN(Cc2cc(OC)c(OC)cc2OC)CC1	ELG1 DNA repair inconclusive, KB-3-1 tox inconclusive, MCF10A rerep inconclusive
O=C(c1ccco1)N1CCN(c2nc(C3CC3)nc3c2nnn3Cc2ccccc2Cl)CC1	ELG1 DNA repair inconclusive, KB-V1 MDR tox inconclusive, KB-3-1 tox inconclusive
C=CCOCCN(C)C1=NS(=O)(=O)c2cc([N+](=O)[O-])ccc21	ELG1 DNA repair inconclusive, SW480 rerep 9.2µM, KB-3-1 tox inconclusive, MCF10A rerep inconclusive
CC(C)=CCNc1ncnc2c1c(C#N)cn2C1OC(CO)C(O)C1O (centres undefined)	SW480 rerep inconclusive, KB-V1 MDR tox inconclusive, KB-3-1 tox inconclusive, MCF10A rerep 14.6µM (no result: ELG1 DNA repair)
CC(=O)c1cccc(NC(=O)c2nc(-c3ccccc3)n(-c3ccccc3C)n2)c1	none (no result: ELG1 DNA repair, SW480 rerep, MCF10A rerep)
N/C(=N\OC(=O)c1cccc(C(F)(F)F)c1)c1cnccn1	ELG1 DNA repair inconclusive
Cc1cccc(N2CCN(C(=O)c3ccncc3)CC2C)c1 (centres undefined)	ELG1 DNA repair inconclusive, SW480 rerep inconclusive, KB-3-1 tox inconclusive
